Bioassay records from PubChem.
PD-1 reverse act: activators reversing PD-1 mediated T-cell inhibition, primary screen, luminescence, primary human CD4 T cells, PD-L1 beads; CellTiter-Glo 96 h; activation, % (no concentration beside the values); 29,000 tested, under 10 active; AID 2316, 2010; call rule not given here;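 note: 0% = median vehicle wells and 100% = positive control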
STK33 kin inh: STK33 kinase inhibitors, primary screen, biochemical, luminescence, ADP-Glo, MBP substrate; inhibition, % at 12.5 µM; 27,000 tested, 0.44% active; in the data active = inhibition above about 20%; inconclusive = no clear call, values can overlap the other calls
Target sequence (Q9BYT3 whole entry, looked up): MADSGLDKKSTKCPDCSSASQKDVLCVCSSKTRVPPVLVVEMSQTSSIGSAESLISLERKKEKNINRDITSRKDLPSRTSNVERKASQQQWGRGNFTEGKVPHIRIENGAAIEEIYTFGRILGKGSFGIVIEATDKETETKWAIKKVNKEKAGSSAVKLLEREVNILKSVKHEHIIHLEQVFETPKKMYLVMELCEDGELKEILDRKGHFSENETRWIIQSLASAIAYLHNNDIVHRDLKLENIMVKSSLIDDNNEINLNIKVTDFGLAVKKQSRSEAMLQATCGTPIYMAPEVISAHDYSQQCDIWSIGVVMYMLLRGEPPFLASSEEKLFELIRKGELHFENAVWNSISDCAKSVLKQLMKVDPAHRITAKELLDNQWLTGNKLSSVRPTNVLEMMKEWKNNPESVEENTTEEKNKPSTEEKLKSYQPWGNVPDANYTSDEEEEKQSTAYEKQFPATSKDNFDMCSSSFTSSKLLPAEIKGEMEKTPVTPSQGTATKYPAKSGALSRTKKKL
NOMO-1 viab: NOMO-1 AML cell viability reduction, primary screen, STK33 inhibitor project, CellTiter-Glo luminescence | NOMO-1 AML viability, 72 h | inhibition, % (no concentration beside the values) | 37,000 tested, 7.5% active | AID 2330, 2010; in the data active = inhibition above about 80%; inconclusive = no clear call, values can overlap the other calls
Active calls of the source: *; ? = inconclusive; / = no result given; ! = repeats disagree. The full list was thinned out, with hits kept by preference.

SMILES	PD-1 reverse act	STK33 kin inh	NOMO-1 viab
Cc1cc2nc(SCc3ccccc3C#N)[nH]c2cc1C	0	0	13
C[C@H](CO)N1C[C@H](C)[C@@H](CN(C)CC2CC2)Oc2c(NC(=O)Nc3ccc(C(F)(F)F)cc3)cccc2C1=O	-2	/	99*
CCc1ccccc1NC(=O)CSc1nnc(-c2cccc(C)c2)n1C	1	1	-8
C=CCc1ccc(O[C@@H]2O[C@H](CO)[C@@H](O)[C@H](O)[C@H]2O)c(O[C@@H]2O[C@H](CO)[C@@H](O)[C@H](O)[C@H]2O)c1	-1	-2	120*
C=C(C(=O)O)C1CCC2(C)CCC(O)C2(C(C)=O)C1 (stereo not drawn)	0	-7	-1
O=C(CN1C(=O)COc2ccc(Cl)cc21)N1CCCC1	1	/	-7
Cc1cccc(NC(=O)Cn2cnc3sc(-c4ccccc4)cc3c2=O)c1	2	4	13
O=C(NCc1ccco1)c1ccc2c(c1)C(=O)N(CC1CCCO1)C2=O (stereo not drawn)	2	-1	14
CC1(C)c2ccccc2N2CC(=O)NC21/C=C/c1ccc(N2CCOCC2)cc1 (stereo not drawn)	-3	-1	59
COc1cccc(-c2cc(C(F)(F)F)n3nc(C(=O)Nc4cc(C)nn4-c4ccccc4)cc3n2)c1	-1	1	29
O=C(Cn1cnc2ccccc2c1=O)Nc1ccc(I)cc1	0	1	2
COc1cc(C2C3=C(CCCC3=O)Nc3[nH]c(=O)[nH]c(=O)c32)cc(OC)c1OC (stereo not drawn)	0	/	22
COc1ccc(S(=O)(=O)N(C)C[C@H]2Oc3c(NC(=O)CCCCCC(=O)Nc4ccccc4N)cccc3C(=O)N([C@@H](C)CO)C[C@H]2C)cc1	0	/	68
COc1ccc(-n2c(SCC(=O)Nc3ccc(Cl)cc3Cl)nnc2-c2ccccc2)cc1	-1	-3	16
CCNS(=O)(=O)c1ccc(NC(=O)c2cc(-c3ccncc3)nc3c(C)c(Cl)ccc23)cc1	/	-1	49
Cc1cc(I)ccc1NC(=O)Cn1ccc([N+](=O)[O-])n1	-1	-1	0
Cc1sc2ncn(CC(=O)Nc3cccc(C(F)(F)F)c3)c(=O)c2c1-c1ccc(Cl)cc1	-2	-3	46
C[C@H]1CN([C@@H](C)CO)C(=O)c2cc(NC(=O)Nc3ccc(F)cc3)ccc2O[C@@H]1CN(C)Cc1ccc(C(F)(F)F)cc1	1	/	14
CCOc1ccc(CCC(=O)O)cc1	-1	/	4
Cc1cc(-c2ccc3ccccc3n2)nc2ccc3ccccc3c12	1	/	18
N#CC(=C(/N)Sc1ccccc1N)/C(C#N)=C(\N)Sc1ccccc1N	/	5	94*
C=CCSc1nnc(-c2ccc(C)cc2)o1	0	/	11
CC(C(=O)Nc1ccc(Oc2ccccc2)cc1)N1c2cccc3cccc(c23)S1(=O)=O (stereo not drawn)	/	-1	23
C[C@@H]1CN([C@H](C)CO)C(=O)c2cccc(NC(=O)Nc3ccccc3)c2O[C@H]1CN(C)C(=O)Nc1ccc(C(F)(F)F)cc1	0	/	25
CCOC(=O)c1c(NC(=O)CCN2CCC(C)CC2)sc2c1CC(C)(C)OC2	-8	?	14
SMILES	PD-1 reverse act	STK33 kin inh	NOMO-1 viab
Cn1cnnc1S/C=C/C(=O)c1ccc(Cl)cc1	-4	/	116*
CN(C)c1oc(-c2ccc(Cl)cc2)nc1C#N	1	/	27
C[C@@H]1CN([C@@H](C)CO)C(=O)c2cc(NS(=O)(=O)c3ccc(Cl)cc3)ccc2O[C@@H]1CN(C)Cc1ccc(Oc2ccccc2)cc1	/	/	114*
C[C@H]1CN([C@@H](C)CO)C(=O)c2cccc(NC(=O)C3CC3)c2O[C@H]1CN(C)Cc1ccc(C(=O)Nc2ccccc2N)cc1	-2	/	94*
C[C@H]1CN([C@@H](C)CO)C(=O)c2cc(NS(=O)(=O)c3ccc(F)cc3)ccc2O[C@@H]1CN(C)Cc1ccc(C(F)(F)F)cc1	-1	0	-15
Cc1noc(C)c1S(=O)(=O)Nc1ccc2c(c1)C(=O)N([C@H](C)CO)C[C@@H](C)[C@@H](CN(C)Cc1ccc(C(=O)Nc3ccccc3N)cc1)O2	-3	/	108*
Cc1cc(C)c(NC(=O)CSc2nnc(-c3ccncc3)n2-c2ccccc2)c([N+](=O)[O-])c1	1	-1	19
O=C1O[C@@H](c2ccccc2)[C@@H](c2ccccc2)N2[C@@H](c3ccc(OCCO)cc3)[C@]3(C(=O)Nc4ccc(C#CC5=CCCCC5)cc43)[C@@H](C(=O)N3CCCCCCC3)[C@H]12	/	21*	/
O=C(O)c1ccc2c3c1cccc3c(=O)n1c3ccccc3nc21	1	70*	16
C/C=C(/C)C(=O)O[C@@H]1c2cc(OC)c(OC)cc2-c2c(ccc(OC)c2OC)C[C@H]2C(=O)OC[C@H]12	-2	-5	117*
COc1ccccc1CC(=O)Nc1ccc(-c2nc3ccccc3[nH]2)cc1	-6	/	135*
Cc1csc2sc(C=NCc3cccs3)c(C)c12	-4	/	122*
CCOC(=O)c1cc(NC(=O)CSc2nnc(C)s2)ccc1Cl	0	-4	12
CC(=O)Nc1ccc(C(=O)CSc2nc(-c3ccccc3)cs2)cc1	/	3	-28
O=[N+]([O-])c1cccc(-c2nn(-c3ccccc3)cc2CNCc2ccccc2)c1	-9	1	93*
COc1ccc(-c2coc3cc(O[C@@H]4O[C@H](CO)[C@@H](O)[C@H](O)[C@H]4O)cc(O)c3c2=O)cc1	1	-1	11
COc1ccc(NC(=O)Nc2ccc3c(c2)C(=O)N([C@H](C)CO)C[C@H](C)[C@H](CN(C)Cc2ccncc2)OCCCC[C@@H](C)O3)cc1	0	0	2
C[C@H](CO)N1C[C@H](C)[C@H](CN(C)Cc2ccc(Cl)c(Cl)c2)Oc2c(NS(=O)(=O)c3ccc(Cl)cc3)cccc2C1=O	/	/	109*
Cc1ccc(S(=O)(=O)N(C)C[C@@H]2Oc3ccc(NC(=O)NC(C)C)cc3CC(=O)N([C@@H](C)CO)C[C@@H]2C)cc1	0	1	98*
CCN=C1SC(CC(=O)Nc2sc3c(c2C(=O)OCC)CCCC3)C(=O)N1CC (stereo not drawn)	-1	/	19
C[C@H](CO)N1C[C@H](C)[C@@H](CN(C)Cc2ccc(C(F)(F)F)cc2)Oc2ccc(NC(=O)Nc3ccc(C(F)(F)F)cc3)cc2C1=O	/	/	130*
Cc1ccc(-c2csc3nnc(SCC(=O)c4ccc(Cl)c(Cl)c4)n23)cc1	-6	1	103*
CC1=COC=C(C=NCc2ccccc2)N1c1ccccc1	0	/	17
Cc1c(C)c(C)c(CSC2CC(=O)N(c3ccccc3)C2=O)c(C)c1C (stereo not drawn)	0	/	5
O=C1c2cccc3cccc(c23)C(=O)N1NCCO	1	/	-16
O=C(CSc1nc(O)c(-c2ccccc2)c(=O)[nH]1)N(c1ccccc1)c1ccccc1	/	0	/
O=C(CSc1ccc(F)cc1Cl)C12CC3CC(CC(C3)C1)C2	-1	/	39
CCCc1cc(=O)[nH]c(Nc2nc(C)c3ccc(OC)cc3n2)n1	-2	-4	21
